Records with an inconclusive call do not appear. Activity calls are given as the source filed them. The call rests on the fitted dose curve; in most records, active means well fitted curve in the direction sought with a large enough effect; inconclusive means small, poorly fitted or top-dose-only effect, or another doubt; inactive means no such curve, though single readings can be large; an effect the other way counts as inactive or inconclusive.
Molecular target: Cytochrome P450 3A4 (Homo sapiens) (UniProt P08684)
Sequence (P08684 whole entry, looked up): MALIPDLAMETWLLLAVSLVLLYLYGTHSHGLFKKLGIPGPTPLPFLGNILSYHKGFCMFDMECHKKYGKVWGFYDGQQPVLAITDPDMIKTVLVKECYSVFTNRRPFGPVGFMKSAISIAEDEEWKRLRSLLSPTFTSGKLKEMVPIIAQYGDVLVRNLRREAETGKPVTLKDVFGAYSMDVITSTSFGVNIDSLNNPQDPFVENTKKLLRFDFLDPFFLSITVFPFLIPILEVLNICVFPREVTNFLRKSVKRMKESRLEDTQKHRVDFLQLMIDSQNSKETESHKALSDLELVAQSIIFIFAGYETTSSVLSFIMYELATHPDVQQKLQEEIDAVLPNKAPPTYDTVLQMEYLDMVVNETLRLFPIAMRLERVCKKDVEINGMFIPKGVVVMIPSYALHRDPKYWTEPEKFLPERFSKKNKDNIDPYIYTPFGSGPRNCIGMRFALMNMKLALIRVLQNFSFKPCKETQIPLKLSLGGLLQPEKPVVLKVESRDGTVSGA
Experiment: qHTS Assay for Inhibitors and Substrates of Cytochrome P450 3A4 (AID 884); further: on the % scale 0 is the no-effect control and ±100 the full control effect; nearly all actives have a fitted effect of over 50% in size
Conditions: recombinant CYP3A4, Luciferin-PPXE luminescence; series mostly up to 57.1 µM; activity change, negative = inhibition: at the top concentration
Procedure, shortened: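 20 nM human CYP3A4 with 25 uM Luciferin-PPXE (at KM) in 200 mM KPO4, preincubated 10 min with compound; NADPH regeneration started a 60 min RT reaction. Luciferin detected by luminescence, normalized to 57 uM ketoconazole as full inhibition.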

Potency, inactive:
CNC(=O)Oc1ccc2c(c1)[C@@]1(C)CCN(C)C1N2C (stereo not given in full)

Activity change, negative = inhibition, inactive:
C[C@]12CCC3c4ccc(O)cc4CCC3C1CCC2OC(=O)CCC1CCCC1 (stereo not given in full) 87.3%
NC(=O)c1cc[n+](CC2=C(C(=O)O)N3C(=O)C(NC(=O)C(c4ccccc4)S(=O)(=O)[O-])C3SC2)cc1 (stereo not given) -26.6%
CSCCC(NC=O)C(=O)NC(CC(C)C)C(=O)NC(Cc1ccccc1)C(=O)O (stereo not given) -10.6%
NC(C(=O)O)C(O)C(=O)O (stereo not given) -13.9%
COc1ccc(/C=C/C(=O)c2cc(O)ccc2O)cc1 -61.6%
C=CCCCCCCCCCCCC(O)CC(O)COC(C)=O (stereo not given) (tested in a mixture with another compound) -0.196%

Molecular target: Cytochrome P450 3A4 (Homo sapiens) (UniProt P08684)
Experiment: qHTS Assay for Activators of Cytochrome P450 3A4 (AID 885); further: nearly all actives have a fitted effect of over 65% in size
Conditions: recombinant CYP3A4, Luciferin-PPXE luminescence, 60 min; series mostly up to 57.1 µM; activity change, positive = activation: at the top concentration
Procedure, shortened: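 Human CYP3A4 (20 nM) with Luciferin-PPXE at 25 uM (its KM) in 200 mM KPO4; 10 min compound preincubation, then NADPH regeneration and 60 min reaction at RT. Luciferin read by luminescence; normalized to 57 uM ketoconazole full inhibition.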

Activity change, positive = activation, inactive:
COC(=O)[C@@H]1C[C@@H]2CC[C@@H](O)C[C@@H]2N1Cc1ccc(C)s1 -55.4%
O=C(N/N=C1/C[C@@H](O)[C@@H](O)[C@@H]2[C@H]3C(=O)N(c4ccc(F)cc4F)C(=O)[C@@H]3CC[C@@H]12)OCc1ccccc1 -45.4% [at 11.4 µM]
COC(=O)c1cccc(C23CC4(C2)[C@H](CN(Cc2ccc(-c5ccccc5)cc2)[C@@H]4c2ccccc2)C3c2ccc(C(F)(F)F)cc2)c1 (stereo not given in full) -49.9%
CCC1=C2CC[C@H]3C(=O)N(CC)C(=O)[C@H]3[C@H]2[C@@]2(Cc3ccccc3)C(=O)N(CC3CC3)C(=O)N2C1=O -66.6%
COC(=O)c1ccc(C23CC4(C2)[C@H](CN(C)[C@@H]4c2ccccc2)C3c2ccccc2)cc1 (stereo not given in full) -59.7%
O=C1[C@@H]2[C@H]3[C@H](O)[C@H](O)C/C(=N/OC[C@@H](O)COCc4ccco4)[C@H]3CC[C@H]2C(=O)N1c1ccc(F)cc1F -44.4% [at 11.4 µM]
CC(C)=CCC/C(C)=C/CO/N=C1/C[C@@H](O)[C@@H](O)[C@@H]2[C@H]3C(=O)N(c4ccc(F)cc4F)C(=O)[C@@H]3CC[C@H]12 -35.2% [at 11.4 µM]
CC(C)CO/N=C1/C[C@@H](O)[C@@H](O)[C@@H]2[C@@H]3C(=O)N([C@@H](C)c4ccccc4)C(=O)[C@H]3CC[C@H]12 -46.1% [at 11.4 µM]
COc1ccc(O[C@H]2C=C[C@@H](c3ccccc3)O[C@H]2CO/N=C(/C)CCC(=O)OC[C@@H]2O[C@H](C#Cc3ccccc3)C=C[C@@H]2Oc2ccc(C)cc2)cc1 -52.7% [at 11.4 µM]
COC(=O)NC(/C(C(=O)OC)=C(\C)NCc1ccccc1)c1cccs1 (stereo not given) -35.9% [at 11.4 µM]
CO[C@H]1COC(=O)CCC[C@@H](C)[C@H](OC)COC(=O)[C@H]2CCCN2C(=O)C/C=C\[C@@H]1C -30.7% [at 11.4 µM]
CCc1cc2c(nc1CC)CCN(CC/C(C)=N/OC[C@H]1O[C@H](c3ccccc3)C=C[C@@H]1Oc1ccc(OC)cc1)C2 -51.8% [at 11.4 µM]
C/C(CCN1CCc2nc(-c3ccccc3)c(-c3ccccc3)cc2C1)=N\OC[C@@H](O)[C@@H]1O[C@@H]2OC(C)(C)O[C@@H]2[C@H]1O -41.3% [at 11.4 µM]
CO[C@H]1COC(=O)[C@H](C)COC(=O)C/C=C\[C@@H](C)[C@H](OC)COC(=O)C/C=C\[C@@H]1C -51.9% [at 11.4 µM]
CO[C@@H]1COC(=O)C/C=C\[C@@H](C)[C@H](OC)COC(=O)[C@H](COCc2ccccc2)NC(=O)C/C=C\[C@H]1C -41.7% [at 11.4 µM]
COC(=O)c1cccc(C23CC4(C2)[C@H](CN(Cc2ccc(C(F)(F)F)cc2)[C@@H]4c2ccccc2)C3c2ccc(Cl)nc2)c1 (stereo not given in full) -32.7%
FC(F)(F)c1ccc(C2[C@H]3CN(Cc4ccc(-c5ccccc5)cc4)[C@H](c4ccccc4)C34CC2(c2cccnc2)C4)cc1 (stereo not given in full) -54.4%
CO[C@H]1COC(=O)[C@H](C)COC(=O)[C@@H](Cc2ccccc2)NC(=O)C/C=C\[C@H]1C -39.6% [at 11.4 µM]
C/C(CCN1CCCc2nc(C)c(C)cc21)=N\OC[C@@H](C)[C@H](OCc1ccccc1)C(C)C -46.3% [at 11.4 µM]
COC(=O)[C@@H]1C[C@H]2CC[C@H](O)C[C@H]2N1Cc1ccc(N2CCOCC2)cc1 -51.5%
CO[C@H]1COC(=O)[C@H]2CCCN2C(=O)C/C=C\[C@@H](C)[C@H](OC)COC(=O)C/C=C\[C@@H]1C -32.7% [at 11.4 µM]
CN1C[C@@H]2C(c3ccc(Cl)nc3)C3(c4ccc(C#N)cc4)CC2(C3)[C@H]1c1ccccc1 (stereo not given in full) -44.9%
COC(=O)[C@@H]1C[C@@]2(O)[C@H](O)[C@H](O)[C@H](O)C[C@H]2N1Cc1cc(OC)cc(OC)c1 -39.3%
C[C@@H](c1ccccc1)N1C(=O)[C@H]2[C@H]3[C@H](O)[C@H](O)C/C(=N/OCc4ccccc4)[C@H]3CC[C@@H]2C1=O -40.9% [at 11.4 µM]
CCC1=C2CC[C@H]3C(=O)N(CC(=O)OC)C(=O)[C@H]3[C@H]2[C@@]2(C)C(=NCC(=O)OC)OC(=O)N2C1=O -54.5%
Cc1nc(NC2CCCCC2)c2nc(-c3ccccc3)n(CCCN3CCOCC3)c2n1 -51.2%
C#CCCCO/N=C1/C[C@@H](O)[C@@H](O)[C@@H]2[C@@H]3C(=O)N(CCC(=O)OCC)C(=O)[C@H]3CC[C@@H]12 -45.7% [at 11.4 µM]
COC(=O)c1cccc(C23CC4(C2)[C@H](CN(Cc2ccc(-c5ccccc5)cc2)[C@@H]4c2ccccc2)C3c2ccccc2)c1 (stereo not given in full) -42.7%
CO[C@@H]1/C=C\CC(=O)N[C@@H](C)C(=O)OC[C@@H](OC)[C@H](C)/C=C\CC(=O)OC[C@H]1C -36.7% [at 11.4 µM]
O=C1CCCC=C1[C@@H](O)COCc1ccccc1 -31.3% [at 11.4 µM]
CCc1cc2c(nc1CC)CCN(CC/C(C)=N/OCC[C@@H]1C=C[C@H](OC(C)=O)[C@H](COC(C)=O)O1)C2 -32.1% [at 11.4 µM]
CC(C)=CCC/C(C)=C/CO/N=C1/C[C@@H](O)[C@@H](O)[C@@H]2[C@@H]3C(=O)N(C[C@@H]4CCCO4)C(=O)[C@H]3CC[C@H]12 -35.7% [at 11.4 µM]
Cc1ccc(S(=O)(=O)N[C@H]2COC(=O)[C@H](C)COC(=O)[C@H](C)NC(=O)C/C=C\[C@H]2C)cc1 -41.3% [at 11.4 µM]
